# Data as given in PubChem BioAssay AID492956 (The Scripps Research Institute Molecular Screening Center, 2010).
# Hit rate of the full screen: of about 340,000 compounds, about 3,300 (0.97%) were called active. What follows is part of a selection rich in actives, with near analogues and random picks from the rest. A number with no mark means an inactive call.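 How the source made its calls: active means inhibition above the mean over all tested compounds plus 3 SD (cut at about 30% in these data); inactive means the rest.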
# Molecular target: Platelet-activating factor acetylhydrolase 2, cytoplasmic (Homo sapiens) (UniProt Q99487)
# Assay: PAFAH2 enzyme inhibitors, primary screen, biochemical, fluorescence polarization, human (AID 492956);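 further: inhibitors block probe labeling of enzyme so polarization drops; 0% = enzyme with DMSO and 100% = wells lacking PAFAH2 protein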
# Conditions: recombinant PAFAH2, FP-rhodamine activity probe, at 3.39 µM, active compounds read high
row,SMILES,inhibition
1,Cc1cc(=O)oc2c3c(cc(OCC(=O)NCc4ccccn4)c12)OC(C)(C)CC3,14.1%
2,O=C(OCC(=O)N1CCCCC1)c1ccc(OC(F)(F)F)cc1,5.16%
3,O=C(COC(=O)CCCN1C(=O)c2cccc3cccc(c23)C1=O)NC1CCS(=O)(=O)C1 (configuration not stated),3.81%
4,CN=C(Nc1cccc(S(=O)(=O)N2CCOCC2)c1)c1ccccc1,0.65%
5,COc1cc(C(=O)NCc2nnc(SCC(=O)Nc3nc4ccc(C)cc4s3)o2)cc(OC)c1OC,4.41%
6,O=C(ON=C1CCN(S(=O)(=O)c2ccccc2)CC1)c1ccc(Cl)cc1,86.6% (active)
7,C[C@H]1CCC(=O)N([C@H](CSc2ccccc2)Cc2ccccc2)CC1,4.65%
8,O=C(Nc1ccc(S(=O)(=O)N2CCCCC2)cc1)C1CC(=O)N(c2ccc(F)cc2)C1 (configuration not stated),-0.7%
9,Cc1c2cnn(CC(=O)NCCCN3CC(C)CC(C)C3)c(=O)c2c(C)n1Cc1ccc(Cl)cc1 (configuration not stated),5.22%
10,O=C(NCc1cccnc1)c1cccnc1Sc1ccc(Cl)cc1,2.4%
11,CCn1ccnc1CNC(=O)CC1C(=O)NCCN1CCCc1ccccc1 (configuration not stated),-0.69%
12,CC(CCc1ccccc1)NC(=O)COC(=O)c1ccc(F)cc1 (configuration not stated),28%
13,COc1cccc2c1C(=O)c1c(O)c3c(c(O)c1C2=O)CC(O)(C(C)=NNC(=O)c1ccc(Cl)c(Cl)c1)CC3OC1CC(N)C(O)C(C)O1 (configuration not stated),49.5% (active)
14,COc1ccccc1-n1ccnc(SCC(=O)NC2CCCCC2)c1=O,-2.23%
15,Cc1ccc(S(=O)(=O)N(C)C)cc1NC(=O)COC(=O)/C=C/c1cccs1,59.3% (active)
16,CONc1nc2nonc2nc1NOC,5.98%
17,Cc1cc(C(=O)OCC(=O)Nc2ccc(F)c(F)c2)c(C)o1,81.8% (active)
18,CC1(C)CC(=O)c2cnc3nc4ccccc4n3c2C1,-0.49%
19,N#CCC(=O)Nc1ccc(C(=O)OCC(=O)Nc2sc3c(c2C#N)CCCC3)cc1,-11.9%
20,COc1ccc(C(C)C)cc1S(=O)(=O)Nc1ncn[nH]1,-3.51%
21,COc1ccc(C(=O)OCC(=O)NCC2CCCCC2)cc1S(=O)(=O)N1CCCc2ccccc21,74.5% (active)
22,Cc1cccc(/C(N)=N/OC(=O)c2ccccc2Cl)c1,-5.1%
23,Cc1cc(C(=O)COc2ccccc2Cl)c(C)n1C1CC1,0.58%

row,SMILES,inhibition
1,CCOC(=O)C1C(=O)OC2(CCCC2)C1C(=O)OCC (configuration not stated),-3.56%
2,NC(=O)c1ccc(NC(=O)COC(=O)c2ccc([N+](=O)[O-])cc2)cc1,0.64%
3,CN(C)[C@@H]1C(=O)C(C(N)=O)=C(O)[C@@]2(O)C(=O)C3=C(O)c4c(O)ccc(Cl)c4[C@@H](O)[C@H]3C[C@@H]12,1.11%
4,O=C(COC(=O)c1n[nH]c2ccccc12)Nc1ccccc1Br,47.3% (active)
5,O=S1(=O)C=C(SCCN2CCCC2)c2ccccc21,6.55%
6,CN1CCC(OC(=O)COc2ccc(Cl)cc2Cl)CC1,-2.95%
7,CS(=O)(=O)c1ccc(Cl)c(NC(=O)COC(=O)c2cccc(S(=O)(=O)N3CCCC3)c2)c1,32.3% (active)
8,NC[C@H](Cc1ccccc1)NCCc1cc(C(F)(F)F)cc(C(F)(F)F)c1,-1.16%
9,COc1ccc(CCNC(=O)CN(C)S(=O)(=O)c2ccc3nc(C)sc3c2)cc1OC,-0.36%
10,Cc1ccc(S(=O)(=O)N(NC2=NS(=O)(=O)c3ccccc32)C(=O)c2ccccc2)cc1,-5.48%
11,CC1CC(C)CN(c2ccc(S(=O)(=O)N3CCOCC3)cc2)C1 (configuration not stated),13.7%
12,COc1ccc(CCNC(=O)COC(=O)C2CCCCC2)cc1,7.99%
13,O=C(COC(=O)COc1ccccc1F)Nc1cccc(S(=O)(=O)N2CCCCC2)c1,-7.67%
14,Cc1ccc(S(=O)(=O)NCC(=O)N2CCOCCOCCOCCOCC2)cc1,-0.46%
15,COCCCn1c(Cc2csc(Nc3cccc(Cl)c3)n2)nnc1SCC(=O)OC1CCCCC1,0.44%
16,CCc1ccc(C(=O)OCC(=O)NCC(F)(F)F)cc1,73.5% (active)
17,CCn1c(CNC(=O)c2ccccc2)nnc1SCC(=O)N1CCN(c2ccccc2)CC1,-4.72%
18,O=c1ccc2cc(S(=O)(=O)N3CCN(c4ccccc4)CC3)ccc2o1,-3.62%
19,COc1cccc(NC(=O)COC(=O)/C=C/c2ccco2)c1,71.4% (active)
20,COc1ccc(OC)c(/C=C/C(=O)c2ccc3c(c2)OCO3)c1,10.8%
21,Cc1ccc2oc(=O)ccc2c1,1.28%
22,COc1ccc(S(=O)(=O)N2CCOCC2)cc1NC(=O)Cc1c(F)cccc1Cl,43.5% (active)
23,Cc1ccc(S(=O)(=O)N(C)CC(=O)OCC(=O)Nc2ccccc2)cc1,0.35%

row,SMILES,inhibition
1,Cc1cc(=O)n(C)c(=O)n1CCCNc1ccccc1,-0.72%
2,COc1cccc(NC(=O)COC(=O)CCOc2ccccc2OC)c1,3.71%
3,CC(C)NS(=O)(=O)c1ccc(OCC(=O)NC2CCCCCC2)cc1,5.5%
4,CC(OC(=O)c1c(F)cccc1F)C(=O)NCCC1=CCCCC1 (configuration not stated),8.3%
5,COc1ccc(C2(CNC(=O)Cc3ccc(OC)c(OC)c3)CCCC2)cc1,0.3%
6,CCC(C)(C)c1ccc(Oc2ccc(NC(=O)COC(=O)C3=COCCO3)cc2)cc1,55.4% (active)
7,CCCCCN(C(=O)CCC(=O)OCCOc1ccc(OC)cc1)c1c(N)n(CCCC)c(=O)[nH]c1=O,0.6%
8,NS(=O)(=O)c1ccc(NC(=O)COC(=O)c2c3c(nc4ccccc24)/C(=C\c2ccc4c(c2)OCO4)CCC3)cc1,-39.4%
9,Cc1cc(C(=O)NNC(=O)c2ccccc2O)c(C)o1,31.3% (active)
10,COCc1c(C(=O)OCC(=O)Nc2ccc(OC(F)F)cc2)oc2ccccc12,30.5% (active)
11,O=C(COC(=O)/C=C/c1ccc(Br)o1)Nc1cccc(S(=O)(=O)N2CCOCC2)c1,42% (active)
12,CCC(C)c1ccc(NC(=S)N2CCCC2)cc1 (configuration not stated),-2.78%
13,CC(=O)c1cccc(OCC(=O)OCC(=O)Nc2cc(S(=O)(=O)N3CCCCC3)ccc2C)c1,1.56%
14,C=CCNC(=O)c1sc(SC)cc1-c1ccc(Cl)cc1,2.46%
15,N#Cc1ccc(C(=O)OCC(=O)NC(=O)NC2CCCCC2)cc1,6.68%
16,O=C(CSc1n[nH]c(-c2cccnc2)n1)Nc1ccc(Cl)cc1,-7.75%
17,Cc1ccc(OCC(=O)Nc2ccccc2Sc2ccc(Cl)cc2)c([N+](=O)[O-])n1,0.47%
18,C=CCOc1ccc(/C=C/C(=O)OCC(=O)NCC2CCCO2)cc1 (configuration not stated),29.2%
19,O=C(COC(=O)c1c2c(nc3ccccc13)CCCC2)c1ccc(Br)s1,-8.93%
20,CCOC(=O)C1=C(N)N(c2ccc(C)cc2)C2=C(C(=O)CCC2)C1c1cccs1 (configuration not stated),11%
21,COc1ccc(/C=C/C(=O)OCC(=O)NC2CCCCCC2)cc1OC,87.4% (active)
22,CN(C)S(=O)(=O)c1ccc(NC(=O)COC(=O)c2n[nH]c3ccccc23)cc1,-1.53%
23,CC(=O)c1c(C)[nH]c(C(=O)OCC(=O)NCCC(C)C)c1C,30.4% (active)

row,SMILES,inhibition
1,COCCNC(=O)/C(C#N)=C/c1nc(N(C)C)n(-c2ccc(F)cc2)c1Cl,1.81%
2,O=C(Nc1ccc(Br)cc1)c1cccc(NC(=O)C2C3CC4OC(=O)C2C4C3)c1 (configuration not stated),-8.44%
3,O=C(/C=C/c1ccc([N+](=O)[O-])o1)NNC(=O)c1ccc(F)cc1,39.5% (active)
4,CCc1ccc2oc(-c3ccc(N)cc3)nc2c1,8.24%
5,O=C(NCc1ccco1)/C(=C/c1cccc([N+](=O)[O-])c1)NC(=O)c1ccco1,-0.82%
6,CC(=O)Nc1ccc(NC(=O)COc2ccc(-c3ccccc3)cc2)cc1,-5.15%
7,Cc1ccc(C)c(S(=O)(=O)Nc2cc(C)on2)c1,0.2%
8,CCn1cc(CN2CCN(CC(C)(C)C)C(CCO)C2)c2ccccc21 (configuration not stated),1.37%
9,COC(=O)c1ccccc1NC(=O)C1(S(=O)(=O)c2ccc(Cl)cc2)CC1,4.24%
10,O=C(Nc1nnc(SCc2c(Cl)cccc2Cl)s1)c1cccc([N+](=O)[O-])c1,57.2% (active)
11,Cc1ccc(C)c(NC(=O)C2Cc3ccccc3CN2C(=O)OCc2ccccc2)c1 (configuration not stated),5.89%
12,CN(Cc1ccccc1)C(=O)C(=O)c1cn(CC(=O)N2CCCC2)c2ccccc12,5.94%
13,Cc1ccc(OCC(=O)N2CCN(S(=O)(=O)c3ccc(Cl)s3)CC2)cc1C,6.03%
14,CC(=O)Oc1ccc2c(=O)oc(-c3ccc([N+](=O)[O-])cc3)nc2c1,29.4%
15,COc1ccc(NS(=O)(=O)c2ccc(O)c(C(=O)OCC(=O)NC3CCCCC3)c2)cc1,41% (active)
16,COc1cccc(N(C(=O)c2snc(C(N)=O)c2N)C(C(=O)NCC2CCCO2)c2c[nH]c3ccccc23)c1 (configuration not stated),-0.32%
17,Cc1ccc2c(c1)C1CN(C)CCC1N2C(=S)Nc1ccc(Cl)cc1Cl (configuration not stated),8.44%
18,O=C(CCC(=O)c1cccs1)NC1CCCCCC1,8.2%
19,Cc1cc(NC(=O)COC(=O)/C=C/c2ccc(C)o2)no1,33.3% (active)
20,Cn1nccc1NC(=O)CC(CC(=O)O)c1ccccc1 (configuration not stated),4.64%
21,C/C(=N\NC(=O)CNc1cccc2ccccc12)c1ccc(Br)s1,9.68%
22,O=C1C2C3C=CC(C3)C2C(=O)N1c1ncc([N+](=O)[O-])s1 (configuration not stated),3.52%
23,CCOc1ccc(NC(=O)c2ccc(NC(=O)COC(=O)c3ccc(NC(=O)CC#N)cc3)cc2)cc1,-53.2%
